Results filed as inconclusive are left out. Where a call stands in place of a potency, no number is given. Activity calls are given as the source filed them. The call rests on the fitted dose curve; in most records, active means well fitted curve in the direction sought with a large enough effect; inconclusive means small, poorly fitted or top-dose-only effect, or another doubt; inactive means no such curve, though single readings can be large; an effect the other way counts as inactive or inconclusive.
Tests used:
[1] = tested on: Zika virus NS2B-NS3 protease; assay: Primary screen GU AMC qHTS for Zika virus inhibitors (AID 1347154); further: nearly all actives have a fitted effect of over 70% in size
Method in brief: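 Unlinked Zika NS2B hydrophilic domain–NS3 protease complex at 25 nM in 10 mM Tris-HCl pH 8.0, 0.01% Tween 20, with an AMC peptide substrate. Fluorescence change (340/450 nm) over 15 min at room temperature, normalized to controls, fitted to 4-parameter Hill.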

[2] = tested on: Zika virus NS2B-NS3 protease (unlinked); assay: Optimization of GU AMC qHTS for Zika virus inhibitors: Unlinked NS2B-NS3 protease assay (AID 1347151); further: nearly all actives have a fitted effect of over 80% in size; further: potency means the concentration at half of the fitted maximal effect
Method in brief: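 Percent inhibition is derived from the 15-min change in AMC fluorescence, normalized against no-inhibitor and no-enzyme controls, then fitted to a 4-parameter Hill curve. Aprotinin was the intraplate control.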

[3] = tested on: Zika virus NS2B-NS3 protease (linked construct); assay: Confirmatory screen NINDS AMC qHTS for Zika virus inhibitors (AID 1347152);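 further: AMC fluorescence gain from cleaved Bz-Nle-KRR-AMC substrate over 15 min; top concentration of the series differs between compounds; nearly all actives have a fitted effect of over 70% in size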
Method in brief: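 In this dose-response qHTS, AMC release from 10 microM Bz-Nle-KRR-AMC by 1 nM linked protease is measured over 15 minutes (about 20% conversion) at pH 8.0. Percent inhibition is fitted to a 4-parameter Hill curve.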

[4] = tested on: Zika virus NS2B-NS3 protease (unlinked complex); assay: Confirmatory screen GU AMC qHTS for Zika virus inhibitors (AID 1347153); further: nearly all actives have a fitted effect of over 70% in size
Method in brief: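 Unlinked enzyme 25 nM, Tris pH 8.0/0.01% Tween 20; cpd 15 min RT, dark; + AMC substrate 10 µM (Km 18.3 µM); 340/450 nm read at t0 and 15 min; % inhibition → 4-param fit.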

`Cc1ccc2c(n1)Oc1ccc(C(C)C(=O)OCC(=O)N(C)C)cc1C2` (stereo unspecified) was tested, and the Potency [1] was “inactive”.
With `CSc1nc(N)c2ncn([C@@H]3O[C@H](COP(=O)(O)OP(=O)(O)OP(=O)(O)O)[C@@H](O)[C@H]3O)c2n1` the Potency [2] was “inactive” and the Potency [1] was “inactive”.
With `CN1CCC[C@H]1c1cccnc1` the Potency [1] was “inactive”.
With `N[C@H](CCCP(=O)(O)O)C(=O)O` the Potency [2] was “inactive” and the Potency [1] was “inactive”.
For `Cc1nc2sccn2c(=O)c1CCN1CCC(=C(c2ccccc2)c2ccc(F)cc2)CC1`, the Potency [1] was “inactive”.
`C[N+]1(C)CCC(OC(=O)C(c2ccccc2)c2ccccc2)CC1` was tested, and the Potency [2] was “inactive” and the Potency [1] was “inactive”.
For `CC(N)C(=O)OC(C)(C)Cc1ccc(Cl)cc1` (stereo unspecified), the Potency [2] was “inactive” and the Potency [1] was “inactive”.
In the case of `CCCCCCCCCCCC(=O)[O][Sn]([CH2]CCC)([CH2]CCC)[O]C(=O)CCCCCCCCCCC`, the Potency [1] is reported as “inactive”.
In the case of `NS(=O)(=O)C#Cc1ccccc1`, the Potency [2] is reported as “inactive” and the Potency [1] is reported as “inactive”.
In the case of `Clc1ccc(N2CCN(Cc3c[nH]c4ncccc34)CC2)cc1`, the Potency [2] is reported as “inactive” and the Potency [1] is reported as “inactive”.
In the case of `Cc1c(Nc2ncccc2C(=O)O)cccc1C(F)(F)F`, the Potency [1] is reported as “inactive”.
`O=C1NC(=O)/C(=C/c2ccc(-c3ccc(F)cc3O)o2)S1` was tested, and the Potency [2] was 21.2 µM (active), the Potency [3] was “inactive” and the outcome [4] was “inactive”.
In the case of `CNc1ncnc2c1ncn2[C@@H]1O[C@H](CO)[C@@H](O)[C@H]1O`, the Potency [2] is reported as “inactive” and the Potency [1] is reported as “inactive”.
In the case of `Cc1c(N)c(=O)n(-c2ccccc2)n1C`, the Potency [1] is reported as “inactive”.
In the case of `COc1cc(CNC(=O)CCCC/C=C/C(C)C)ccc1O`, the Potency [1] is reported as “inactive”.
With `NC(=O)C(c1ccccc1)(c1ccccc1)[C@@H]1CCN(CCc2ccc3c(c2)CCO3)C1` the Potency [1] was “inactive”.
`CCC1C(=O)OCC1Cc1cncn1C` (stereo unspecified) was tested, and the Potency [2] was “inactive” and the Potency [1] was “inactive”.
For `CCCCN(CC)c1nc(C)nc2c1c(C)cn2-c1c(C)cc(C)cc1C`, the Potency [2] was 26.7 µM (active), the Potency [3] was “inactive” and the outcome [4] was “inactive”.
For `Cn1cc(C2=C(c3ccc(Cl)cc3Cl)C(=O)NC2=O)c2ccccc21`, the Potency [2] was “inactive” and the Potency [1] was “inactive”.
In the case of `N[C@@H](CC(=O)O)C(=O)O`, the Potency [2] is reported as “inactive” and the Potency [1] is reported as “inactive”.
`O=c1[nH]c2cc([N+](=O)[O-])c([N+](=O)[O-])cc2[nH]c1=O` was tested, and the Potency [2] was “inactive” and the Potency [1] was “inactive”.
For `Cc1cc(NC(=O)Nc2ccc3c(ccn3C)c2)sn1`, the Potency [2] was “inactive” and the Potency [1] was “inactive”.
In the case of `CSc1ccccc1N1CCN(CCCCCC(=O)NC2CCCc3ccccc32)CC1` (stereo unspecified), the Potency [2] is reported as “inactive” and the Potency [1] is reported as “inactive”.
`OC[C@H]1O[C@@H](n2cnc3c(NC4CCCC4)ncnc32)[C@H](O)[C@@H]1O` was tested, and the Potency [2] was “inactive” and the Potency [1] was “inactive”.
For `COc1cc2c3cc1Oc1cc(ccc1O)C[C@@H]1c4c(cc(OC)c(O)c4Oc4ccc(cc4)C[C@@H]3N(C)CC2)CC[N+]1(C)C`, the Potency [1] was “inactive”.
For `Nc1nc(Cl)nc2c1ncn2[C@@H]1O[C@H](CO)[C@@H](O)[C@H]1O`, the Potency [2] was “inactive” and the Potency [1] was “inactive”.
With `Nc1cc(-c2ccncc2)c[nH]c1=O` the Potency [1] was “inactive”.

— PubChem BioAssay (NCATS)
